According to PubChem BioAssay:
Inconclusive results are not listed. Calls of active or inactive are those of the source.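 The calls were made as follows, unless noted: active = normalized viability below 100% at a tested concentration; inactive = the rest.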

Columns and labels:
[1] = viability loss in pontine glioma line – cell-based, SU-DIPG-XVII, MIPE5.0, CellTiter-Glo, qHTS, dose response (AID 1347060; cut-off not given, nearly all actives have AC50 up to about 26 µM;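 also: cells exposed to compound for 48 hours before viability readout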); conditions: CellTiter-Glo ATP luminescence
[2] = viability loss in pontine glioma line – cell-based, JHH-DIPG-1, MIPE4.0, CellTiter-Glo, qHTS, dose response (AID 1347062; cut-off not given, nearly all actives have AC50 up to about 27 µM;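 as to AC50: cells exposed to compound for two days before readout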); conditions: JHH-DIPG-1 viability, CellTiter-Glo ATP luminescence
[3] = viability loss in pontine glioma line – cell-based, SU-DIPG-IV, MIPE4.0, CellTiter-Glo, qHTS, dose response (AID 1347063; cut-off not given, nearly all actives have AC50 up to about 30 µM;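 also: compound exposure lasted 48 hours before the viability readout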); conditions: CellTiter-Glo ATP luminescence
[4] = viability loss in pontine glioma line – cell-based, SU-DIPG-XXV, MIPE5.0, CellTiter-Glo, qHTS, dose response (AID 1347065; cut-off not given, nearly all actives have AC50 up to about 26 µM;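 also: cells exposed to compound for 48 hours before ATP readout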); conditions: CellTiter-Glo ATP luminescence
[5] = growth inhibition of DIPG cells – cell-based, MIPE5.0 library, qHTS (AID 1347068; cut-off not given, nearly all actives have IC50 up to about 30 µM;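 also: cells exposed to compound for 48 hours before viability readout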); conditions: SU-DIPG-XXV viability
[6] = JHH-DIPG-1 glioma cell viability, MIPE5.0 library, CellTiter-Glo luminescence, qHTS (AID 1347067; cut-off not given, nearly all actives have AC50 up to about 26 µM;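 also: cells exposed to compound for 48 hours before readout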); conditions: JHH-DIPG-1 glioma viability, CellTiter-Glo ATP luminescence
[7] = viability loss with induced miR-34 in A549 – imaging, A549 dox-inducible miR-34, nuclei and caspase counts, primary screen (AID 1347080;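 active = compounds whose cell count with miR-34 switched on is under 0.7 times the count with it off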); conditions: A549 miR-34 inducible, Hoechst nuclei count, 48 h
[8] = compounds altering HSF1 focus formation in cells – imaging, Selleck Cancer Library (AID 1347162; in the data active = plate-normalised HSF1 focus index below about 0.46); conditions: human cells, HSF1 nuclear foci imaging, at 10 µM; SSMD: measured here: HSF1 foci SSMD mean; cell count: measured here: cell number; plate-normalised HSF1 focus index: stronger effect = lower value
[9] = MELAS cybrid and Rieske KO viability enhancers – cell-based, MELAS cybrids, Rieske KO mouse fibroblasts, CellTiter-Glo, primary screen (AID 1508586;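 active = mean z-score across replicates of 1.96 or higher in either the MELAS or the Rieske mutant cell line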;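 also: z relative to plate mean and SD of compound and empty wells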); conditions: low glucose
[10] = drug combination growth inhibition, ovarian cancer – cell-based, oncology-focused library, rucaparib conditional, profiling panel (AID 1508598); conditions: patient-derived ovarian cancer cells, CellTiter-Glo viability, 144 h, stronger effect = lower value

C[C@@H]1COC(Nc2ccc3ncnc(Nc4ccc(OCc5nccs5)c(Cl)c4)c3c2)=N1
active: AC50 [1] 20900 nM | AC50 [2] 18700 nM | AC50 [3] 16600 nM | AC50 [4] 20900 nM | IC50 [5] 23500 nM

CC(C)c1cnn2c(NCc3ccccc3)cc(N[C@@H](CO)[C@H](O)CO)nc12
active: AC50 [1] 263 nM | AC50 [2] 418 nM | AC50 [3] 187 nM | AC50 [4] 235 nM | AC50 [6] 417 nM | IC50 [5] 468 nM

O=C1NC(=O)C(c2cnc3ccccn23)=C1c1cn2c3c(cccc13)CN(C(=O)N1CCOCC1)CC2
inactive: outcome [2]
active: AC50 [1] 1050 nM | AC50 [3] 8.33 nM | AC50 [4] 11800 nM | AC50 [6] 18600 nM | IC50 [5] 18600 nM

C=CCn1c(=O)c2cnc(Nc3ccc(N4CCN(C)CC4)cc3)nc2n1-c1cccc(C(C)(C)O)n1
1.04: SSMD [8]
0.673: fold change ([7]; measured here: relative caspase fold change +Dox/-Dox)
1100: cell count ([7]; measured here: total cells without miR-34 induction)
6680: cell count [8]
1.66: z-score ([9]; Rieske KO mouse fibroblast survival, CellTiter-Glo 72 h)
active: AC50 [1] 4170 nM | AC50 [2] 418 nM | AC50 [3] 11800 nM | AC50 [4] 1050 nM | viability ([10]; at 0.000305 µM, OCI-P5x cells, with rucaparib 20 µM, 100% = cells with rucaparib alone) 88.3% | viability ([10]; at 0.000305 µM, OCI-P5x cells, without rucaparib) 91.1% | viability ([10]; at 0.00122 µM, OCI-P5x cells, without rucaparib) 98.1% | viability ([10]; at 0.00488 µM, OCI-P5x cells, without rucaparib) 98.9% | viability ([10]; at 0.0195 µM, OCI-P5x cells, with rucaparib 20 µM, 100% = cells with rucaparib alone) 88.1% | viability ([10]; at 0.0195 µM, OCI-P5x cells, without rucaparib) 97.6% | viability ([10]; at 0.0781 µM, OCI-C5x cells, without rucaparib) 96.7% | viability ([10]; at 0.0781 µM, OCI-P5x cells, with rucaparib 20 µM, 100% = cells with rucaparib alone) 82.5% | viability ([10]; at 0.0781 µM, OCI-P5x cells, without rucaparib) 92.8% | viability ([10]; at 0.313 µM, OCI-C5x cells, with rucaparib 10 µM, 100% = cells with rucaparib alone) 69.6% | viability ([10]; at 0.313 µM, OCI-C5x cells, without rucaparib) 55.3% | viability ([10]; at 0.313 µM, OCI-P5x cells, with rucaparib 20 µM, 100% = cells with rucaparib alone) 65.5% | viability ([10]; at 0.313 µM, OCI-P5x cells, without rucaparib) 59.9% | viability ([10]; at 1.25 µM, OCI-C5x cells, with rucaparib 10 µM, 100% = cells with rucaparib alone) 54.7% | viability ([10]; at 1.25 µM, OCI-C5x cells, without rucaparib) 40.2% | viability ([10]; at 1.25 µM, OCI-P5x cells, with rucaparib 20 µM, 100% = cells with rucaparib alone) 45.8% | viability ([10]; at 1.25 µM, OCI-P5x cells, without rucaparib) 23.7% | viability ([10]; at 5 µM, OCI-C5x cells, with rucaparib 10 µM, 100% = cells with rucaparib alone) 35.9% | viability ([10]; at 5 µM, OCI-C5x cells, without rucaparib) 25.1% | viability ([10]; at 5 µM, OCI-P5x cells, with rucaparib 20 µM, 100% = cells with rucaparib alone) 14.5% | viability ([10]; at 5 µM, OCI-P5x cells, without rucaparib) 7.98%
inactive: fold change ([7]; stronger effect = lower value, cell number ratio, induced over uninduced) 1.27 | plate-normalised HSF1 focus index [8] 1.07 | z-score ([9]; MELAS cybrid survival, CellTiter-Glo 48 h, stronger effect = higher value) 0.245 | viability ([10]; at 0.000305 µM, OCI-C5x cells, with rucaparib 10 µM, 100% = cells with rucaparib alone) 126% | viability ([10]; at 0.000305 µM, OCI-C5x cells, without rucaparib) 107% | viability ([10]; at 0.00122 µM, OCI-C5x cells, with rucaparib 10 µM, 100% = cells with rucaparib alone) 122% | viability ([10]; at 0.00122 µM, OCI-C5x cells, without rucaparib) 109% | viability ([10]; at 0.00122 µM, OCI-P5x cells, with rucaparib 20 µM, 100% = cells with rucaparib alone) 102% | viability ([10]; at 0.00488 µM, OCI-C5x cells, with rucaparib 10 µM, 100% = cells with rucaparib alone) 121% | viability ([10]; at 0.00488 µM, OCI-C5x cells, without rucaparib) 107% | viability ([10]; at 0.00488 µM, OCI-P5x cells, with rucaparib 20 µM, 100% = cells with rucaparib alone) 102% | viability ([10]; at 0.0195 µM, OCI-C5x cells, with rucaparib 10 µM, 100% = cells with rucaparib alone) 120% | viability ([10]; at 0.0195 µM, OCI-C5x cells, without rucaparib) 102% | viability ([10]; at 0.0781 µM, OCI-C5x cells, with rucaparib 10 µM, 100% = cells with rucaparib alone) 104%
1400: cell count ([7]; measured here: total cells with miR-34 induction, stronger effect = lower value)
